Results as given in PubChem BioAssay (EPA / NIEHS).
Activity calls are given as the source filed them. How the source made its calls: active means hit-call score of the fitted dose curve at least 0.9, where 1 is the maximum; inactive means score below 0.9.

Assay: ATG_PBREM_CIS: Attagene CIS-FACTORIAL HepG2 Assay for human Phenobarbital-responsive Enhancer Module (PBREM) (AID 2282955)
Conditions: HepG2 PBREM cis-reporter, Attagene multiplexed transcription; actives raise or lower the signal
Procedure: ATG_CIS is a cell-based, multiplexed-readout assay that uses HepG2, a human liver cell line, with measurements taken at 24 hours after chemical dosing in a 24-well plate.ATG_PBREM_CIS is one of 52 assay component(s) measured or calculated from the ATG_CIS assay. It is designed to make measurements of mRNA induction, a form of inducible reporter, as detected with fluorescence intensity signals by Reverse transcription polymerase chain reaction (RT-PCR) and Capillary electrophoresis technology.Data from the assay component ATG_PBREM_CIS was analyzed into 1 assay endpoint. This assay endpoint, ATG_PBREM_CIS, was analyzed with bidirectional fitting relative to DMSO as the negative control and baseline of activity. Using a type of inducible reporter, measures of mRNA for gain or loss-of-signal activity can be used to understand the reporter gene at the transcription factor-level as they relate to the gene NR1I3. Furthermore, this assay endpoint can be referred to as a primary readout, because this assay has produced multiple assay endpoints where this one serves a reporter gene function. To generalize the intended target to other relatable targets, this assay endpoint is annotated to the nuclear receptor intended target family, where the subfamily is non-steroidal.
Human liver HepG2 cells are transiently transfected with multiple reporter transcription units (MRTUs) in 6-well plates using FuGene 6 reagent (Roche; 3 ml FuGene/1 mg DNA). The MRTU constructs are regulated by a cis-regulating element (promoter). […] A major difference between the CIS and TRANS system is that in CIS activities of endogenous TFs are measured, whereas the TRANS assay evaluates changes in activities of exogenous, chimeric NR-Gal4 proteins. […] At the end of 24 hour incubation, total RNA was isolated using TriZol reagent (Invitrogen). The isolated RNA is then reverse-transcribed using oligo(dT) primer and Mo-MLV reverse transcriptase (Invitrogen) with DNAse I (Ambion) treatment for 30 min. The one-tenth of the produced cDNA was amplified by PCR using Taq DNA polymerase (Invitrogen) and two reporter sequence-specific primers. The PCR products were fluorescently labeled by primer extension with 6-arboxyfluorescein (6-FAM) 5'-labeled reporter sequence-specific primer (2 min at 95 C, 20 s at 68 C and 10 min at 72 C) and these products were digested with 5U of HpaI (New England Biolabs) for 2h at 37 C. The fragments were purified using Qiaquick PCR columns (Qiagen), analyzed on an ABI 3130xL genetic analyzer (Applied Biosystems) with peak positions identified by using a set of X-rhodamine (ROX)-labeled MapMarker1000 molecular weight standards (BioVentures). The raw capillary electrophoresis data was processed using Attagraph software (Attagene).
With CC(C)(C)c1n[nH]c(=S)n(N)c1=O the outcome was “inactive”.
In the case of OCCOc1cccc(OCCO)c1, the outcome is reported as “inactive”.
For CC(=O)C(=O)O, the outcome was “inactive”.
With Cc1ccccc1C=O the outcome was “inactive”.
With CCCCCCC#CC(=O)OC the outcome was “inactive”.
In the case of COC(=O)OC, the outcome is reported as “inactive”.
With CCCCCC(=O)OCCc1ccccc1 the outcome was “inactive”.
In the case of CSc1nc(NC2CC2)nc(NC(C)(C)C)n1, the outcome is reported as “inactive”.
In the case of CC1(C)[C@@H]2CC[C@@]1(C)[C@H](O)C2, the outcome is reported as “inactive”.
For N#Cc1ccccc1, the outcome was “inactive”.
In the case of C=CC(C)(C)O, the outcome is reported as “inactive”.
With CC(C=O)Cc1ccc(C(C)C)cc1 (stereo not given) the outcome was “inactive”.
In the case of O=C(O)CCCCCCCCCCC(=O)O, the outcome is reported as “inactive”.
For CC(=O)OCCOC(C)=O, the outcome was “inactive”.
For O=C(OCc1ccccc1)C(=O)OCc1ccccc1, the outcome was “inactive”.
With O=P(c1ccccc1)(c1ccccc1)c1ccccc1 the outcome was “inactive”.
With CCC(=O)OCCC(C)CCC=C(C)C (stereo not given) the outcome was “inactive”.
For OCc1cccnc1, the outcome was “inactive”.
With O=C(O)c1snc(Cl)c1Cl the outcome was “inactive”.
In the case of NC(=O)NC1NC(=O)NC1=O (stereo not given), the outcome is reported as “inactive”.
With CC(=O)OCc1ccc2c(c1)OCO2 the outcome was “inactive”.
With c1ccc2sc(SN(C3CCCCC3)C3CCCCC3)nc2c1 the outcome was “inactive”.
In the case of Cc1ccc(C=O)s1, the outcome is reported as “inactive”.
With CCOC(=O)c1ccccc1OC the outcome was “inactive”.
In the case of CNC[C@H](O)c1cccc(O)c1, the outcome is reported as “inactive”.
For Cc1ccc(C(=O)c2cc(O)c(O)c([N+](=O)[O-])c2)cc1, the outcome was “inactive”.
In the case of CCCC(=O)c1cc(O)c(O)cc1O, the outcome is reported as “inactive”.
For Cc1cc(C2(c3cc(C)c(O)cc3C)OS(=O)(=O)c3ccccc32)c(C)cc1O, the outcome was “inactive”.
For O=C1O[C@@H]2[C@@H](O)[C@H](O)O[C@@H]2[C@H]1O, the outcome was “inactive”.
With CO[Si](C)(OC)c1ccccc1 the outcome was “inactive”.
With CC(C)=CCCC(C)=CCCC(C)=CCO the outcome was “inactive”.
For CC(C)C1CCC(O)CC1 (stereo not given), the outcome was “inactive”.
In the case of CN(C)C(=N)N=C(N)N, the outcome is reported as “inactive”.
With Cc1c(Cl)c(=O)oc2cc(O)ccc12 the AC50 was 37.3 µM (active).
With O=C(Cl)c1cccc(C(=O)Cl)c1 the outcome was “inactive”.
In the case of CC1CC(OC(=O)c2ccccc2O)CC(C)(C)C1 (stereo not given), the outcome is reported as “inactive”.
For CC(C)(N)CO, the outcome was “inactive”.
In the case of O=Cc1ccc(Cl)c([N+](=O)[O-])c1, the outcome is reported as “inactive”.
With C[Si](O[Si](C)(C)C)O[Si](C)(C)C the outcome was “inactive”.
With CCCCC(CC)COC(=O)/C=C\C(=O)OCC(CC)CCCC (stereo not given) the outcome was “inactive”.
